Assay results: PubChem BioAssay (Tox21)
Inconclusive results are not listed. A number with no mark means an inactive call. Calls of active or inactive are those of the source. Calls follow the shape of the dose curve; as a rule, active = well fitted cell-killing curve with a large enough effect in the repeat runs; inconclusive = weak or mixed curves; inactive = flat fitted curve, though single readings scatter. Non-standard residues stand in square brackets, D forms with d. Residues, ends and D or L forms follow the SMILES beside them. *: point of attachment. Sta = CC(C)C[C@H](N)[C@@H](O)CC(=O)O; Isovaleryl = CC(C)CC(=O)*
% is scaled to controls: 0 for no effect and ±100 for the full control effect.

Experiment: qHTS RealTime-Glo MT Cell Viability Assay in HepG2 cells - 32 hour (AID 1224877); also: nearly all actives have a fitted effect of over 55% in size
Settings: RealTime-Glo luminescence; series mostly up to 76.8 µM
From the text: U.S. Tox21 Program National Center for Advancing Translational Sciences [NCATS] NIH Chemical Genomics Center [NCGC] U.S. Environmental Protection Agency [EPA] National Institutes of Environmental Health Sciences [NIEHS] National Toxicology Program [NTP] U.S. Food and Drug Administration [FDA] Tox21 Assay Overview: Measure of cell viability is critical in the cell-base assay. Analysis of cell viability is necessary for the characterization of cell responses to cytotoxic drugs and environmental stress. A RealTime-Glo MT Cell Viability Assay to monitor cell viability in real time of continues cell culture during 40 hours of compound treatment was used to screen Tox21 10K library compounds in HepG2 cells. The RealTime-Glo MT Cell Viability Assay is a nonlytic, homogeneous, bioluminescent method to measure cell viability in real time using a simple, plate-based method. The assay involves adding NanoLuc luciferase and a cell-permeant prosubstrate to cells in culture. Viable cells reduce the proprietary prosubstrate to generate a substrate for NanoLuc luciferase. This substrate diffuses from cells into the surrounding culture medium, where it is rapidly used by the NanoLuc Enzyme to produce a luminescent signal. The signal correlates with the number of viable cells, making the assay well suited for cytotoxicity studies.
Tox21 Assay Protocol Summary: The mixture of HepG2 cell suspension and reagents were dispensed at 600cells/6 ul/well in 1536-well tissue culture treated black solid bottom plates using a Multidrop dispenser. After the assay plates were incubated at a 37 C/5% CO2 incubator for 5 hours, 23 nL of compounds dissolved in DMSO, positive and negative controls was transferred to the assay plate by a pintool work station. The plates were incubated at 37 C for 40 hours. The luminescence intensity were measured at 0h, 8h, 16h, 24h, 32h and 40h time points using ViewLux plate reader during compound treatment.
With `CC(C)C(=O)Nc1cccc(C2CN3CCSC3=N2)c1` (stereo not given) the outcome was “inactive”.
With `CNC(=O)c1c(I)c(NC(C)=O)c(I)c(C(=O)O)c1I` the outcome was “inactive”.
In the case of `CC/C=C\CCOC(=O)c1ccccc1`, the outcome is reported as “inactive”.
For `COC(=O)/C=C(\C)CCC=C(C)C`, the outcome was “inactive”.
With `CCCCCCCCOCCC#N` the outcome was “inactive”.
With `C[C@@H](CN1CC(=O)NC(=O)C1)N1CC(=O)NC(=O)C1` the outcome was “inactive”.
With `CCO/C=C1\N=C(c2ccccc2)OC1=O` the outcome was “inactive”.
In the case of `CC(C)(C)C(=O)NCCCC(=O)O`, the outcome is reported as “inactive”.
In the case of `Cc1ccc2cccnc2c1`, the outcome is reported as “inactive”.
In the case of `CC/C=C/CCCCCCCCCCOC(C)=O`, the outcome is reported as “inactive”.
For `CC(=O)O[C@@H]1CC2C3CCc4cc(OC(=O)c5ccccc5)ccc4C3CCC2(C)[C@H]1OC(C)=O` (stereo not given in full), the outcome was “inactive”.
Molecule `C=CCCCCCCCCCCCCCC` has an activity change, negative = cytotoxic of -5.43% [at 15.8 µM].
With `CCCCOCCCC` the outcome was “inactive”.
For `C=C(C)C(=O)OCCCC`, the outcome was “inactive”.
In the case of `COC(=O)C(c1ccccc1Cl)N1CCc2sccc2C1` (stereo not given), the outcome is reported as “inactive”.
For `CCN(CC)CC`, the outcome was “inactive”.
For `O=C(O)/C=C(\CC(=O)O)C(=O)O`, the outcome was “inactive”.
For `CC(C)CC(=O)N[C@H](C(=O)N[C@H](C(=O)N[C@@H](CC(C)C)[C@@H](O)CC(=O)N[C@@H](C)C(=O)N[C@@H](CC(C)C)[C@@H](O)CC(=O)O)C(C)C)C(C)C` (Isovaleryl-VV[Sta]A[Sta]-OH), the outcome was “inactive”.
For `CC(=O)c1c(C)cc(C(C)(C)C)cc1C`, the outcome was “inactive”.
In the case of `Cc1ccc2ccccc2n1`, the outcome is reported as “inactive”.
With `O=C(O)Cc1c(Cl)ccc(Cl)c1Cl` the outcome was “inactive”.
For `Cc1cc(C)c(N)c(Cl)c1`, the outcome was “inactive”.
In the case of `Cc1ccccc1OCC(=O)O`, the outcome is reported as “inactive”.
For `COC(=O)c1ccc(C(=O)O)cc1`, the outcome was “inactive”.
For `CCCCCCC(=O)c1ccccc1`, the outcome was “inactive”.
With `CCCC(=O)C(CC)Sc1ccoc1C` (stereo not given) the outcome was “inactive”.
With `CCCCCCCCCCCCCCBr` the outcome was “inactive”.
For `O=C(O)CCC(=O)Nc1ccc(S(=O)(=O)Nc2nccs2)cc1`, the outcome was “inactive”.
With `Cc1ccc(OC(=O)CC(C)C)cc1` the outcome was “inactive”.
For `Clc1cc(Cl)c(Cl)c(Cl)c1Cl`, the outcome was “inactive”.
For `CC(O)C(CO)C(C)O` (stereo not given), the outcome was “inactive”.
For `CC(C)(C)c1ccc(N)cc1`, the outcome was “inactive”.
For `CCCCCCCC(=O)N(C)C`, the outcome was “inactive”.
In the case of `C=C(C)C(=O)OCCOC1CC2CC1C1C=CCC21` (stereo not given), the outcome is reported as “inactive”.
For `CCCCCCCCCCCCCC(=O)OCC`, the outcome was “inactive”.
For `CC(=O)Nc1ccc(S(=O)(=O)Nc2cc(C)on2)cc1`, the outcome was “inactive”.
In the case of `Clc1ccc2c(c1)Nc1ccccc1S2`, the outcome is reported as “inactive”.
For `CC(=O)OCC(=O)[C@@]1(O)CC[C@H]2[C@@H]3CCC4=CC(=O)C=C[C@]4(C)[C@H]3[C@@H](O)C[C@@]21C`, the outcome was “inactive”.
For `C=CCN(CC=C)CC=C`, the outcome was “inactive”.
For `CCCc1ncc(C(=O)O)s1`, the outcome was “inactive”.
